Test results: the supplement of paper PMC11732987, “Enantioselective OTUD7B fragment discovery through chemoproteomics screening and high-throughput optimisation” (Communications Chemistry, 2025)

Experiments:
Assay in all cases: log2 ratio of Biotin-Ahx-Ub-VS probe labelling (fragment/DMSO); higher = less target engagement (more negative = stronger competition), active = hit call of the paper (q ≤ 0.05, log2 ratio ≤ -1)
Details in all cases: compound concentration: 200 uM; treatment time: 3 h
[1] = molecular target: USP34 (UniProt Q70CQ2)
Sequence of USP34 (Q70CQ2 whole entry, the tested form may be a part): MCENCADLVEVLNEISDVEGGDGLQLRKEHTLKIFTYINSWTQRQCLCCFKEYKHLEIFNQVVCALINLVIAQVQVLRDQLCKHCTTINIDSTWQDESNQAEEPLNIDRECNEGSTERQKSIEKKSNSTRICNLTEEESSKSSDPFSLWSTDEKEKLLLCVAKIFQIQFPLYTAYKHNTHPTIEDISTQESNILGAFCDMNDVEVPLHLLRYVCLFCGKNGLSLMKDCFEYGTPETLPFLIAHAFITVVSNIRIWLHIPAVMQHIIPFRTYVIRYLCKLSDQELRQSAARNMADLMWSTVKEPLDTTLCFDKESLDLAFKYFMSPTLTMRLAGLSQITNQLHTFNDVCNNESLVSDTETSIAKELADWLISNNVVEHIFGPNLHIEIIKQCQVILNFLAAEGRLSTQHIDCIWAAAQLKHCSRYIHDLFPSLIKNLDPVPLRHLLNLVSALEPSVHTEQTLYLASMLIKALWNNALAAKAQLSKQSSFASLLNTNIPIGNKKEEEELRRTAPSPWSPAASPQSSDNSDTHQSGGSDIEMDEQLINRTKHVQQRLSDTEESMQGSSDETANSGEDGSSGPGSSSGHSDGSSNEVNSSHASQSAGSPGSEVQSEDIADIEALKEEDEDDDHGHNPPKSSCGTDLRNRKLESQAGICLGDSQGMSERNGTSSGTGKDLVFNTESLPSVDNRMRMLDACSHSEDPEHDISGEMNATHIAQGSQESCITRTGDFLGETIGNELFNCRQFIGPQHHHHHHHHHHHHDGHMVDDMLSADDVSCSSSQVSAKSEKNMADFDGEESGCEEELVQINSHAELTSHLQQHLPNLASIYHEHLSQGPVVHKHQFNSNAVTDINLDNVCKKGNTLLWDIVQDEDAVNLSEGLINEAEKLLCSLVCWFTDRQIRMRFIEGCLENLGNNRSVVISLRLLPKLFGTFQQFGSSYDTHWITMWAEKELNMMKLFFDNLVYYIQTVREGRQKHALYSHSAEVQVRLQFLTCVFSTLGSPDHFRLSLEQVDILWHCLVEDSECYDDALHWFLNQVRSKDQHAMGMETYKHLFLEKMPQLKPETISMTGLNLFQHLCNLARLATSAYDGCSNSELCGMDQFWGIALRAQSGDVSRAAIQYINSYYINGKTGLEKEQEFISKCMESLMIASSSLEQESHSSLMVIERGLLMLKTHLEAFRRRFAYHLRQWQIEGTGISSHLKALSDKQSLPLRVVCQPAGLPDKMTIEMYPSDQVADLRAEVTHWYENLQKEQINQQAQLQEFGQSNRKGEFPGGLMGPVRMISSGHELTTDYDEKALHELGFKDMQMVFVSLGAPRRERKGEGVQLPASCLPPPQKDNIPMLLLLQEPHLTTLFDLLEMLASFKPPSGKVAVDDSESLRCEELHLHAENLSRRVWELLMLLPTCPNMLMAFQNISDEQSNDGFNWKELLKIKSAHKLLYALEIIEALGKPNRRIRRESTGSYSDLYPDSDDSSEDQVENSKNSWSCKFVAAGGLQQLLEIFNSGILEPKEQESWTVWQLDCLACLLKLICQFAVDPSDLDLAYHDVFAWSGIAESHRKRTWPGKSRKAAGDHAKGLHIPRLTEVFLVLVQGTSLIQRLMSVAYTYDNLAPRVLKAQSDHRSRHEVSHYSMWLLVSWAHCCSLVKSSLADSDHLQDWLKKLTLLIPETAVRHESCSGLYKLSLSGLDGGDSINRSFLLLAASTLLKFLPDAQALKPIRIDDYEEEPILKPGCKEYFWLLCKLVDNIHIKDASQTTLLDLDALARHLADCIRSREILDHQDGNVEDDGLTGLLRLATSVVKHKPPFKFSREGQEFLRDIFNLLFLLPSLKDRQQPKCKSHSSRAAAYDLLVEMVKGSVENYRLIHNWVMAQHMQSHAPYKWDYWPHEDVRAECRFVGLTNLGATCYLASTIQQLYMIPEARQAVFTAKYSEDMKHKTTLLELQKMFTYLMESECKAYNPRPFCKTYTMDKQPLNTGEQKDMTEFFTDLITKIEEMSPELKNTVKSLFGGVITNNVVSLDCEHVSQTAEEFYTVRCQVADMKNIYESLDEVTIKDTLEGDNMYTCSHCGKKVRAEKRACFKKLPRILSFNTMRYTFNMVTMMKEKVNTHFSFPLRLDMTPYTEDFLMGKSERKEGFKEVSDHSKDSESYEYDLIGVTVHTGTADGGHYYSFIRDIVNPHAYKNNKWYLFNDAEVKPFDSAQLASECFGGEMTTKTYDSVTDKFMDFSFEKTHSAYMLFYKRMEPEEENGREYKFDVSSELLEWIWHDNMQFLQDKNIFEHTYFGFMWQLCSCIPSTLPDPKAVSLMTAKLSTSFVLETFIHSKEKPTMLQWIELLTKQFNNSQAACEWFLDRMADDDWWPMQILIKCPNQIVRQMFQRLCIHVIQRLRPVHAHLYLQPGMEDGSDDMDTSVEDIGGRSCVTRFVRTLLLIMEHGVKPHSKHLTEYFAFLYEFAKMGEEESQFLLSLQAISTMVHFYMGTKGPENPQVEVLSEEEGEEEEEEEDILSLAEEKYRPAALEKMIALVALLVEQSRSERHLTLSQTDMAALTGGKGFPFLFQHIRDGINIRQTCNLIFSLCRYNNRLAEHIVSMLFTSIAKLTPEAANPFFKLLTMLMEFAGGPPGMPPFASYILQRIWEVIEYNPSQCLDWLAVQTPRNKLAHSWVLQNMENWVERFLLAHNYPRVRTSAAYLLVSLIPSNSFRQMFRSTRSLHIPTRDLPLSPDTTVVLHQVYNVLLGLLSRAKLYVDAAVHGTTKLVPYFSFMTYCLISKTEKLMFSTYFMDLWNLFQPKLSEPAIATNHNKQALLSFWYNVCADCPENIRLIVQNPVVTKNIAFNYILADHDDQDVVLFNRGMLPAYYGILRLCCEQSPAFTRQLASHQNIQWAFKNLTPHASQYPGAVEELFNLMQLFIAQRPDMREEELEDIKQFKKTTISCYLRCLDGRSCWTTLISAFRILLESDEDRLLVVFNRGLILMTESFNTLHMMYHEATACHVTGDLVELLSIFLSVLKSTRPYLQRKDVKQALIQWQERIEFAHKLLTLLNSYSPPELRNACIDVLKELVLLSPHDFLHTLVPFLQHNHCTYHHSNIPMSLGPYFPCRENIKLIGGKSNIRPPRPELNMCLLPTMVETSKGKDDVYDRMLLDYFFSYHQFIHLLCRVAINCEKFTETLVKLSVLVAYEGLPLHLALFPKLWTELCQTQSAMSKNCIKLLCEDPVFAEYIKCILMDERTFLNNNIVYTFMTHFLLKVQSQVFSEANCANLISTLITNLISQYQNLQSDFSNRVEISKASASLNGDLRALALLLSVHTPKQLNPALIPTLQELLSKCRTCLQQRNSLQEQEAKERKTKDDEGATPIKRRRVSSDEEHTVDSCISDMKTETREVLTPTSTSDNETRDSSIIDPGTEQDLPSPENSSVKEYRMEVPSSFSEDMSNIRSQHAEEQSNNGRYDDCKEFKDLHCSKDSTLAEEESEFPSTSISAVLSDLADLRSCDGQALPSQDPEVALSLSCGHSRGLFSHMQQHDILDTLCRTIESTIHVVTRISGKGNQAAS
Outline: (§1)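 HEK293T lysate (495 µg per sample, in Tris/CHAPS/IGEPAL buffer with protease inhibitors) was exposed in triplicate for 3 h to fragment at 200 µM or to vehicle, then to Biotin-Ahx-Ub-VS at 0.5 µM final for 1 h. Labelled DUBs were enriched on NeutrAvidin, digested with LysC and trypsin, and analysed by diaPASEF LC-MS/MS. Spectronaut label-free quantities were normalised to the global median, and values are average log2 ratios of fragment over vehicle from an unpaired t-test. Only proteins with ≥2 unique peptides were used.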

[2] = molecular target: T1, USP36 (UniProt Q9P275)
T1 sequence (whole entry): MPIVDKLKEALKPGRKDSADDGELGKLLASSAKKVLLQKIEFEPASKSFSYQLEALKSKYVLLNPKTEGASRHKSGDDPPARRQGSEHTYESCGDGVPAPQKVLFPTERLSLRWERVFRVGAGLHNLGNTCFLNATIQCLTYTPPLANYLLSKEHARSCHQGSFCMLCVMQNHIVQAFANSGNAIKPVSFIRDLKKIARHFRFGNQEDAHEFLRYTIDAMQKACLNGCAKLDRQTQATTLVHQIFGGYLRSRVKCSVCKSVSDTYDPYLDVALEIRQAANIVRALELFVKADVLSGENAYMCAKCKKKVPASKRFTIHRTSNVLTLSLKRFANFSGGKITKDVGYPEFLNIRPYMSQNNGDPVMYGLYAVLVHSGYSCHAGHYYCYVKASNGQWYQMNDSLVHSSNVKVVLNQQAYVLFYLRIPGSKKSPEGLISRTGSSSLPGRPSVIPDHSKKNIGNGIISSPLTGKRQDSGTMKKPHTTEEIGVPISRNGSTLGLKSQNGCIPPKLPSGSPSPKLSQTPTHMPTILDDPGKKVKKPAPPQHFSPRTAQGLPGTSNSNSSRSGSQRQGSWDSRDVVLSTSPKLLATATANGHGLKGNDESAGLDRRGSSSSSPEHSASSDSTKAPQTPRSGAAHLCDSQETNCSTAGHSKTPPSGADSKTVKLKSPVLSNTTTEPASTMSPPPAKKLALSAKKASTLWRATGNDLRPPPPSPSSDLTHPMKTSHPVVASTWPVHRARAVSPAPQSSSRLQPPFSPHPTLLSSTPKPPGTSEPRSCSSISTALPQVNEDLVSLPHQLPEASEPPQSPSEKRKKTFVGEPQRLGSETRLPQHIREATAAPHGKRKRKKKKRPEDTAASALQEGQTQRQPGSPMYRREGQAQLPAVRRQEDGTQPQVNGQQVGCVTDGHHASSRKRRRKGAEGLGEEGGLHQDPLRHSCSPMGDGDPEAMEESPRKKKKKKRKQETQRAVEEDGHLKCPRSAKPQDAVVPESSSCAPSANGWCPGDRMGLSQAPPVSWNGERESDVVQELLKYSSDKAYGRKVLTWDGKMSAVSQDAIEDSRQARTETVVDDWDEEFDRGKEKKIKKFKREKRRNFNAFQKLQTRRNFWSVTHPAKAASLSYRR
Outline: as §1

[3] = molecular target: T2, USP38 (UniProt Q8NB14)
T2 sequence (whole entry): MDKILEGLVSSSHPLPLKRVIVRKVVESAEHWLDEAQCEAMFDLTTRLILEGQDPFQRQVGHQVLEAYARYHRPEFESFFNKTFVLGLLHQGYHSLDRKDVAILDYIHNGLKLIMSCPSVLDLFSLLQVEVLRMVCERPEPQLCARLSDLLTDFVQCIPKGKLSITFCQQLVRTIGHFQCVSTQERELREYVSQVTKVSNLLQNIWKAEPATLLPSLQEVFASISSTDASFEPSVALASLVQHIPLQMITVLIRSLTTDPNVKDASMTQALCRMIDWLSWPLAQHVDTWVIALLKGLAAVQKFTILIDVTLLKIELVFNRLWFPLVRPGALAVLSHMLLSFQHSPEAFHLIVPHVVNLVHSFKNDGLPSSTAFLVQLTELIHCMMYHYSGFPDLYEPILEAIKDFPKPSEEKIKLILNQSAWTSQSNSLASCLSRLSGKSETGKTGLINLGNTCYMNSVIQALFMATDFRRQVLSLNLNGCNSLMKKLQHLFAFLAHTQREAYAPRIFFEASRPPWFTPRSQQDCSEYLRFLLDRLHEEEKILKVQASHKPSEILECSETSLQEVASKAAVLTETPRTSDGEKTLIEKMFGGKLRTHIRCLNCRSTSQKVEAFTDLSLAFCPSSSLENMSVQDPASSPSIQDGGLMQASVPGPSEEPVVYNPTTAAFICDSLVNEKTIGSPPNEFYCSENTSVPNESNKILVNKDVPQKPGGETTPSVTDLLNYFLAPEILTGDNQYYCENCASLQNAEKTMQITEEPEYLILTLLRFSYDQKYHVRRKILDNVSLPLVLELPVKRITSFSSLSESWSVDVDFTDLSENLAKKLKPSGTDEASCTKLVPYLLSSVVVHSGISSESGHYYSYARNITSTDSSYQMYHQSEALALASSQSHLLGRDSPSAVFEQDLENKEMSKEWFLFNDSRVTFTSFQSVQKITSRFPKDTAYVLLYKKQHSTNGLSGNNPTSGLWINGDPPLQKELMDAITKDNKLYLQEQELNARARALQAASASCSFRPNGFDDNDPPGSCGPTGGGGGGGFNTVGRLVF
Outline: as §1

[4] = molecular target: T3, USP39 (UniProt Q53GS9)
T3 sequence (whole entry): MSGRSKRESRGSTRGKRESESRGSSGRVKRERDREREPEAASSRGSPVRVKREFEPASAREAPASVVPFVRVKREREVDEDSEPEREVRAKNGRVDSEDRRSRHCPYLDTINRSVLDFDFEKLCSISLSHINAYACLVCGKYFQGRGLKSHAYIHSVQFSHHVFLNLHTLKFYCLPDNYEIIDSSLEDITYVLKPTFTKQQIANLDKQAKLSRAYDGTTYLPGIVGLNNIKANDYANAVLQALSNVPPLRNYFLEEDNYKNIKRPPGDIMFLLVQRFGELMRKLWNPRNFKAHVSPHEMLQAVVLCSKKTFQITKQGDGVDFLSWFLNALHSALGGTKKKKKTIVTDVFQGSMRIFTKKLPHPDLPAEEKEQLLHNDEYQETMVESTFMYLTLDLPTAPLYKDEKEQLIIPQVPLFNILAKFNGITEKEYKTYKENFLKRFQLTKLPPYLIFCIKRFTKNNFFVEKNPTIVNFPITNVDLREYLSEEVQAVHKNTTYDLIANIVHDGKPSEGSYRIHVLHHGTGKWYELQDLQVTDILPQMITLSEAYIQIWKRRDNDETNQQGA
Outline: as §1

[5] = molecular target: T4, USP4 (UniProt Q13107)
T4 sequence (whole entry): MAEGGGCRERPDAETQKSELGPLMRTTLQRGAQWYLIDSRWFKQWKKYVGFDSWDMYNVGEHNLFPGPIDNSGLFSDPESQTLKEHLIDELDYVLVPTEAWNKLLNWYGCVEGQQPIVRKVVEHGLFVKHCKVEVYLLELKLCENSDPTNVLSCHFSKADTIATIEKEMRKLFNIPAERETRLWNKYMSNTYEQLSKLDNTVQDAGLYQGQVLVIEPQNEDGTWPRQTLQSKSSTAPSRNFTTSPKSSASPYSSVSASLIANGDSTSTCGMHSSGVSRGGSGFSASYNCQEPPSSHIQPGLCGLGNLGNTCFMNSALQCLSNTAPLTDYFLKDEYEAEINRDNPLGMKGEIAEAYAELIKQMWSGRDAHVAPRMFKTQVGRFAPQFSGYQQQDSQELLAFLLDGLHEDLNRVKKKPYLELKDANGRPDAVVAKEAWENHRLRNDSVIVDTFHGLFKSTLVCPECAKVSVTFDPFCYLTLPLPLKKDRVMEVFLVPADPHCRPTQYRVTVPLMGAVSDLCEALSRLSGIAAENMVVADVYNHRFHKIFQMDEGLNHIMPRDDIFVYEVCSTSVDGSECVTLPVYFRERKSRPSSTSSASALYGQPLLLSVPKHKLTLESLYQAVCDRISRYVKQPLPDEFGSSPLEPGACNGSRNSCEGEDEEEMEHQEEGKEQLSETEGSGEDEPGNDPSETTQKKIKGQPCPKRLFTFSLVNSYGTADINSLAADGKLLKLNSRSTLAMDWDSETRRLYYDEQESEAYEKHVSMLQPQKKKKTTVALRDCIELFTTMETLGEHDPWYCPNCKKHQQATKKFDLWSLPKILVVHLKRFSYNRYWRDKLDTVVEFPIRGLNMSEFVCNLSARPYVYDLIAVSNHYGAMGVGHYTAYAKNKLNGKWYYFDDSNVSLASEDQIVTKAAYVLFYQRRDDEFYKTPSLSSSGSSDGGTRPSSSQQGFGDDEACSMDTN
Outline: as §1

Measured: log2 ratio of Biotin-Ahx-Ub-VS probe labelling

CC(NC(=O)CCl)c1cnn(C2CC2)c1 (stereo not given)
inactive: [1] -0.133 | [2] -0.123 | [3] -0.144 | [4] -0.0478 | [5] -0.409
